Compounds without any hit were thinned out: in the full panel of roughly 83,000, 20% have a hit.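 Method: cells in 96-well plates; compound added at one concentration; 48 h incubation; percent growth measured; values under 10 scored active.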 Active and inactive are the calls of the source.
What was measured:
Experiment in all cases: NCI-60 one-dose screen, 48 h (100 = growth as untreated, 0 = no growth, -100 = all killed)
Settings in all cases: 10 µM unless noted
SK-MEL-2 melanoma = test system: SK-MEL-2 melanoma
EKVX NSCLC = test system: EKVX NSCLC
SN12C renal = test system: SN12C renal
UO-31 renal = test system: UO-31 renal
TK-10 renal = test system: TK-10 renal
ACHN renal = test system: ACHN renal
A498 renal = test system: A498 renal
CCRF-CEM leukemia = test system: CCRF-CEM leukemia
MOLT-4 leukemia = test system: MOLT-4 leukemia
SR leukemia = test system: SR leukemia

Measured: growth

Cc1cc(C)n(-c2nc(-c3cccs3)c(C#N)c(=O)[nH]2)n1
inactive: SK-MEL-2 melanoma 97.2% | EKVX NSCLC 95.5% | SN12C renal 95.8% | UO-31 renal 89.1% | TK-10 renal 103% | ACHN renal 108% | A498 renal 93.8% | CCRF-CEM leukemia 103% | MOLT-4 leukemia 87% | SR leukemia 100%

O=C1CC(c2ccc(O)c(O)c2)Oc2cc(O)c([C@@H]3O[C@H](CO)[C@@H](O)[C@H](O)[C@H]3O)c(O)c21 (stereo not given in full)
inactive: SK-MEL-2 melanoma 104% | EKVX NSCLC 99.5% | SN12C renal 98.7% | UO-31 renal 103% | TK-10 renal 106% | ACHN renal 102% | A498 renal 108% | CCRF-CEM leukemia 97.3% | MOLT-4 leukemia 100% | SR leukemia 98.6%

C#C[C@@]1(O)[C@@H](CO)O[C@@H](n2cc(Br)c3c(N)ncnc32)[C@@H]1O
active: SK-MEL-2 melanoma -24.9% | EKVX NSCLC -23.8% | SN12C renal -1.98% | UO-31 renal -78.3% | TK-10 renal -0.297% | ACHN renal -5.98% | A498 renal -78.9% | CCRF-CEM leukemia 3.84% | MOLT-4 leukemia -16.5% | SR leukemia -1.01%

O=C(Nc1ccccc1)NS(=O)(=O)c1c[nH]c(=S)[nH]c1=O
inactive: SK-MEL-2 melanoma 91.5% | EKVX NSCLC 99.6% | SN12C renal 103% | UO-31 renal 89.3% | TK-10 renal 97.6% | ACHN renal 108% | A498 renal 112% | CCRF-CEM leukemia 113% | MOLT-4 leukemia 90.8% | SR leukemia 87.3%

COc1cc(C2=NN(C(C)=O)C(c3cccc(Nc4ccnc5cc(C(F)(F)F)ccc45)c3)C2)cc(OC)c1OC (stereo not given)
inactive: SK-MEL-2 melanoma 81.4% | EKVX NSCLC 52.2% | SN12C renal 64.3% | UO-31 renal 35.8% | TK-10 renal 58.3% | ACHN renal 58.5% | A498 renal 60.3% | CCRF-CEM leukemia 44% | MOLT-4 leukemia 22.3% | SR leukemia 29%

O=C(Nc1nc2ccc(C(F)(F)F)cc2s1)c1cc(Cl)ccc1O
active: SK-MEL-2 melanoma -11.4% | EKVX NSCLC -1.23% | SN12C renal 9.78% | UO-31 renal 7.2% | TK-10 renal 4.94% | ACHN renal 2.6% | A498 renal -26.8% | MOLT-4 leukemia 1.46% | SR leukemia 0.767%
inactive: CCRF-CEM leukemia 15%

COc1ccccc1N1CCN(CCCOc2ccc(C(=O)/C=C3/C(=O)Nc4ccccc43)cc2)CC1
inactive: SK-MEL-2 melanoma 72.2% | EKVX NSCLC 53.5% | SN12C renal 69.7% | UO-31 renal 44.5% | TK-10 renal 87.1% | ACHN renal 74.2% | A498 renal 88.6% | CCRF-CEM leukemia 15.6% | MOLT-4 leukemia 18.6% | SR leukemia 19.8%

O=C(N/N=C/C[C@@H]1[C@@H](/C=C/[C@@H](O)COc2cccc(Cl)c2)[C@H](O)C[C@@H]1O)c1ccncc1
inactive: SK-MEL-2 melanoma 102% | EKVX NSCLC 98.4% | SN12C renal 102% | UO-31 renal 89.5% | TK-10 renal 73.2% | ACHN renal 101% | A498 renal 97.9% | CCRF-CEM leukemia 98% | MOLT-4 leukemia 83.7% | SR leukemia 92.3%

CN1CC=C(c2cc(NC(=O)Nc3ccc(Oc4ccnc(NC(=O)C5CC5)c4)c(F)c3)cc(C(F)(F)F)c2)CC1
active: SK-MEL-2 melanoma -42.8% | EKVX NSCLC -19.9% | SN12C renal 2.74% | UO-31 renal -1.84% | TK-10 renal -2.39% | ACHN renal -1.41% | A498 renal -27.9% | CCRF-CEM leukemia 1.49% | MOLT-4 leukemia -4.01% | SR leukemia -18.3%

CN(C)[C@@H]1C(=O)C(C(N)=O)=C(O)[C@@]2(O)C(=O)C3=C(O)c4c(O)cc(CN5CCc6ccccc6C5)c(Cl)c4C[C@H]3C[C@@H]12
active: SK-MEL-2 melanoma -90.6% | EKVX NSCLC -90.3% | SN12C renal -73% | UO-31 renal -95.5% | TK-10 renal -84.3% | ACHN renal -76.1% | A498 renal -89.2% | CCRF-CEM leukemia -40.7% | MOLT-4 leukemia -67.9% | SR leukemia -50.7%

Nc1cccc(C(=O)Nc2ccc3c(O)c(N=Nc4ccc(N=Nc5ccc(S(=O)(=O)O)cc5)cc4)c(S(=O)(=O)O)cc3c2)c1
inactive: SK-MEL-2 melanoma 108% | EKVX NSCLC 103% | SN12C renal 106% | UO-31 renal 90.2% | TK-10 renal 101% | ACHN renal 105% | A498 renal 105% | CCRF-CEM leukemia 96.6% | MOLT-4 leukemia 84.6% | SR leukemia 77.4%

CCCCC(=O)Nc1c(C(=O)Nc2ccccc2)sc2nc3c(cc12)C(OC(=O)CCCC)CCC3 (stereo not given)
inactive: SK-MEL-2 melanoma 93.8% | EKVX NSCLC 91.9% | SN12C renal 96.9% | UO-31 renal 89% | TK-10 renal 98.2% | ACHN renal 115% | A498 renal 64.7% | CCRF-CEM leukemia 69.8% | MOLT-4 leukemia 75.9%
active: SR leukemia -10.6%

CCc1ccc(OCc2ccccc2C(=O)Nc2ccc3nc(C)cc(N)c3c2)cc1
active: SK-MEL-2 melanoma -83.1% | EKVX NSCLC -56.2% | SN12C renal -79.7% | UO-31 renal -98.5% | TK-10 renal -93.5% | ACHN renal -100% | A498 renal -94.3% | CCRF-CEM leukemia -53.4% | MOLT-4 leukemia -74.4% | SR leukemia -61.2%

O=C(Nc1ccc(N=Cc2ccccc2O)cc1)NC1C=c2ccccc2=CC1 (stereo not given)
inactive: SK-MEL-2 melanoma 102% | EKVX NSCLC 106% | SN12C renal 102% | UO-31 renal 81.9% | TK-10 renal 111% | ACHN renal 102% | A498 renal 83.5% | CCRF-CEM leukemia 81% | MOLT-4 leukemia 93% | SR leukemia 95.1%

Cc1cnc(-c2ccc(-c3ccc(NC(=O)Nc4c(F)cc(F)cc4F)cc3F)c3c2C(=O)NC3)[nH]1
inactive: SK-MEL-2 melanoma 58.1% | EKVX NSCLC 52% | UO-31 renal 50.3% | TK-10 renal 83.6% | ACHN renal 50.4% | A498 renal 22.4% | CCRF-CEM leukemia 23.9% | MOLT-4 leukemia 18.3%
active: SN12C renal 3.34% | SR leukemia -3.54%

CC(=O)ON1CCCC(P(=O)(OCOC(=O)C(C)(C)C)OCOC(=O)C(C)(C)C)C1=O (stereo not given)
active: SK-MEL-2 melanoma 9.04% | EKVX NSCLC 9.78% | SN12C renal -1.1% | UO-31 renal -8.25% | TK-10 renal 1.68% | ACHN renal 6.57% | A498 renal -8.06% | CCRF-CEM leukemia -7.6% | MOLT-4 leukemia -25.4% | SR leukemia -22.3%

C#CCN1C(=O)c2ccccc2N(CC#C)C12CCN(Cc1cn(CC(=O)Nc3ccccc3C(N)=O)nn1)CC2
inactive: SK-MEL-2 melanoma 98.8% | EKVX NSCLC 78.6% | SN12C renal 88.9% | UO-31 renal 59.3% | TK-10 renal 82.8% | ACHN renal 92.5% | A498 renal 75.8% | CCRF-CEM leukemia 84.3% | MOLT-4 leukemia 83.2% | SR leukemia 64.6%

CCOC(=O)NCCc1nc2c([nH]1)c(=O)n(C)c(=O)n2C
inactive: SK-MEL-2 melanoma 101% | EKVX NSCLC 99.7% | SN12C renal 101% | UO-31 renal 83.3% | TK-10 renal 100% | ACHN renal 110% | A498 renal 105% | CCRF-CEM leukemia 101% | MOLT-4 leukemia 115% | SR leukemia 119%

C=C(C)[C@@H]1CC[C@]2(C(=O)O)CC[C@]3(C)[C@H](CC[C@@H]4[C@@]5(C)C[C@@H](CC#Cc6ccccc6C)C(=O)C(C)(C)[C@@H]5CC[C@]43C)[C@@H]12
inactive: SK-MEL-2 melanoma 41.1% | EKVX NSCLC 28.1% | SN12C renal 37.8% | UO-31 renal 29.4% | TK-10 renal 27.3% | ACHN renal 29.4% | A498 renal 10.7% | CCRF-CEM leukemia 31.1% | MOLT-4 leukemia 13.3% | SR leukemia 23%

NCCCn1c2c(c3cc(-c4ccn[nH]4)ccc3c1=O)C(=O)c1ccccc1-2
active: MOLT-4 leukemia -9.41% | SR leukemia -2.64%
inactive: SK-MEL-2 melanoma 105% | EKVX NSCLC 77% | SN12C renal 49.1% | UO-31 renal 47.7% | TK-10 renal 72.3% | ACHN renal 20.4% | A498 renal 72% | CCRF-CEM leukemia 16.5%

Cc1[nH]c(N=Nc2ccccc2)nc1N=Nc1ccccc1
inactive: SK-MEL-2 melanoma 39.8% | EKVX NSCLC 20.5% | SN12C renal 39.2% | TK-10 renal 13.1% | A498 renal 35% | MOLT-4 leukemia 13.8% | SR leukemia 23.1%
active: UO-31 renal -22% | ACHN renal 7.3% | CCRF-CEM leukemia -24.1%

COc1ccc2nc(-c3ccc(OC)c(OC)c3)cc(-c3nnc(SCC(=O)Nc4ccc(/C(C)=N\O)cc4)n3-c3ccccc3)c2c1
inactive: SK-MEL-2 melanoma 80.7% | EKVX NSCLC 88.8% | SN12C renal 80.7% | UO-31 renal 54.2% | TK-10 renal 65.9% | ACHN renal 75.5% | A498 renal 77.9% | CCRF-CEM leukemia 40% | MOLT-4 leukemia 33.8% | SR leukemia 54.7%

CCN(CC)CC#CCOC(=O)[C@]1(C)CCC[C@]2(C)[C@H]3C[C@H]4C(C(C)C)=C[C@]3(CC[C@H]21)[C@@H]1C(=O)CCC(=O)[C@@H]14
inactive: SK-MEL-2 melanoma 72.3% | EKVX NSCLC 55.9% | SN12C renal 57.1% | UO-31 renal 50.9% | TK-10 renal 95.4% | ACHN renal 72.5% | A498 renal 102% | CCRF-CEM leukemia 20.5% | MOLT-4 leukemia 10.7% | SR leukemia 10.2%

Oc1c(CCl)cc(Cl)cc1Cc1cc(Cl)cc(Cc2cc(Cl)cc(CCl)c2O)c1O
active: SK-MEL-2 melanoma -16.6% | SN12C renal 8.92% | A498 renal -4.67%
inactive: EKVX NSCLC 21% | UO-31 renal 32% | TK-10 renal 17.7% | ACHN renal 22.7% | CCRF-CEM leukemia 13.5% | MOLT-4 leukemia 21% | SR leukemia 40.8%

O=C(O)c1cn(C2CC2)c2cc(N3CCN(Cc4nnc(Nc5ccccc5)o4)CC3)c(F)cc2c1=O
inactive: SK-MEL-2 melanoma 101% | EKVX NSCLC 103% | SN12C renal 109% | UO-31 renal 92.5% | TK-10 renal 112% | ACHN renal 103% | A498 renal 92.2% | CCRF-CEM leukemia 92% | MOLT-4 leukemia 98.5% | SR leukemia 97.7%

CCC[S@@](=O)c1ccc2nc(NC(=O)OC)[nH]c2c1
inactive: SK-MEL-2 melanoma 95.1% | EKVX NSCLC 90.2% | SN12C renal 96.4% | UO-31 renal 90.9% | TK-10 renal 91.9% | ACHN renal 102% | A498 renal 87.6% | CCRF-CEM leukemia 86.4% | MOLT-4 leukemia 74.5% | SR leukemia 41.6%

— PubChem BioAssay (NCI)
